Values without a mark were called inactive. Calls of active or inactive are those of the source. Calls follow the shape of the dose curve; as a rule, active = well fitted activation curve with a large enough effect in the signal ratio in the repeat runs (not every such curve was filed as active); inconclusive = weak or mixed curves, or effect the other way; inactive = no such curve, though single readings can be large or run the other way; the % refers to the signal ratio.
target: Glucocorticoid receptor (Homo sapiens) (UniProt P04150); assay: qHTS assay to identify small molecule agonists of the glucocorticoid receptor (GR) signaling pathway (AID 720691); conditions: GR-bla HeLa, beta-lactamase reporter ratio, 18 h; activation: at 62.4 µM (top of the series)
Source text: U.S. Tox21 Program National Center for Advancing Translational Sciences [NCATS] NIH Chemical Genomics Center [NCGC] U.S. Environmental Protection Agency [EPA] National Institutes of Environmental Health Sciences [NIEHS] National Toxicology Program [NTP] U.S. Food and Drug Administration [FDA] Tox21 Assay Overview: The Glucocorticoid receptor (GR) is one of the members of the nuclear receptor family of ligand-dependent transcription factors. GR plays a critical role in carbohydrate, protein and lipid metabolisms and programmed cell death. CellSensor GR-bla HeLa cell line (Invitrogen) contains a beta-lactamase reporter gene under the control of the glucocorticoid response element stably integrated into HeLa cells, a cervical cancer cell line that expresses glucocorticoid receptor. The activation of the reporter gene under culture conditions can be detected by fluorescence intensity. This cell line has been used to screen the Tox21 10K compound library and to identify the compounds that activate the GR signaling.
Tox21 Assay Protocol Summary: The GR-bla HeLa cells were dispensed at 1500 cells/6 ul/well in 1536-well black wall/clear bottom plates using a Multidrop Combi (ThermoFisher Scientific, Waltham, MA) dispenser. After the assay plates were incubated at a 37 C/5% CO2 incubator for 4 hours, 23 nL of compounds dissolved in DMSO, positive controls or DMSO only was transferred to the assay plate by a pintool station (Kalypsys, San Diego, CA). The plates were incubated at 37 C for 18 hours. After 1 uL of LiveBLAzerTM B/G FRET substrate was added using a Flying Reagent Dispenser (Aurora Discovery, San Diego, CA), the plates were incubated at room temperature for 2 hours, and fluorescence intensity was measured by an Envision plate reader (PerkinElmer, Shelton, CT).
% is scaled to controls: 0 for no effect and ±100 for the full control effect; potency is read from the fitted curve at half-maximal effect.

Glucocorticoid receptor (Homo sapiens), sequence (P04150 whole entry, looked up): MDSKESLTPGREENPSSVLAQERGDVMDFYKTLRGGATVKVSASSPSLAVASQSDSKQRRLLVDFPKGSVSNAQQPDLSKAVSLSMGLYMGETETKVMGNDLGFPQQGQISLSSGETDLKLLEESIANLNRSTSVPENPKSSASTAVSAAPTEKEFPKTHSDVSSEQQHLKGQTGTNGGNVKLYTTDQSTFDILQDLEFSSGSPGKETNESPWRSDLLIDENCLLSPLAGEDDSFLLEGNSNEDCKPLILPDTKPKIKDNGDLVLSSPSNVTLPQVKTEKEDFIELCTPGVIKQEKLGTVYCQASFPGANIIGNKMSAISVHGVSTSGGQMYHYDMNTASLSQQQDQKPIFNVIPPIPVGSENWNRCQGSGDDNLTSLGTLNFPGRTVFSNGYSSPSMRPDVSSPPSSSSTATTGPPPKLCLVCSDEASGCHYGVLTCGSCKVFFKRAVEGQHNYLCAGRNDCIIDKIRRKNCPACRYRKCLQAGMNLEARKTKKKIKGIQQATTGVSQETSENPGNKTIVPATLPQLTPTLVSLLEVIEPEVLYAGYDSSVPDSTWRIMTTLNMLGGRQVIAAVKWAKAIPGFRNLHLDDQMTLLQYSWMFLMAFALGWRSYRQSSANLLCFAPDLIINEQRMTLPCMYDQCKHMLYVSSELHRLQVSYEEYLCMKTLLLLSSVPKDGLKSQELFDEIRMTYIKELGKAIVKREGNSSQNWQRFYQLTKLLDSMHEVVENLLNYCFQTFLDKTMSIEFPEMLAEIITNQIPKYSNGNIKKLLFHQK

SMILES	Potency	activation
COc1ccc(CN2CCN(C(c3ccc(F)cc3)c3ccc(F)cc3)CC2)c(OC)c1OC	4770 nM (active)	–
Cc1cccc(S(=O)(=O)O)c1C	–	-1.3%
Cn1cc(C(=O)[C@@H]2CCc3nc[nH]c3C2)c2ccccc21	–	-0.215%
Cc1onc(-c2c(Cl)cccc2Cl)c1C(=O)N[C@@H]1C(=O)N2[C@@H]1SC(C)(C)[C@@H]2C(=O)O	–	-15.3%
CCCCCCCCCCCCCCCS(=O)(=O)Oc1ccccc1	–	8.2%
CCCCCCCCCCC=O	–	-0.409% [at 79.2 µM]
On1ccccc1=S	–	8.82%
CN(C)[C@@H]1C(=O)C(C(N)=O)=C(O)[C@@]2(O)C(=O)C3=C(O)c4c(O)ccc(Cl)c4[C@@H](O)[C@H]3C[C@@H]12	–	-6.2%
CN(C/C=C/C#CC(C)(C)C)Cc1cccc2ccccc12	–	7.67%
CCC(N)(CO)CO	–	0% [at 79.2 µM]
CCC(Cl)C(Cl)C(Cl)CC(Cl)C(Cl)C(C)Cl (stereo not given)	–	1.62%
COc1cc(/C=C/C(=O)O[C@H]2CC[C@]34C[C@]35CC[C@]3(C)[C@@H]([C@H](C)CCC=C(C)C)CC[C@@]3(C)[C@@H]5CC[C@H]4C2(C)C)ccc1O	1510 nM [inconclusive] (active)	–
O=C(OCC1CO1)C1CCCCC1C(=O)OCC1CO1 (stereo not given)	–	-13.4%
CC(=O)N1CCN(c2ccc(OC[C@H]3CO[C@](Cn4ccnc4)(c4ccc(Cl)cc4Cl)O3)cc2)CC1	–	0.36%
NNC(=O)c1cccc(C(=O)NN)c1	–	2.72%
O=C(c1ccc(O)cc1O)c1ccc(O)cc1O	–	-11.4%
C/C=C(\C)C(=O)OCc1ccccc1	–	3.23%
CCC1=C[C@@H]2CN(C1)Cc1c([nH]c3ccccc13)[C@@](C(=O)OC)(c1cc3c(cc1OC)N(C)[C@H]1[C@@](O)(C(=O)OC)[C@H](OC(C)=O)[C@]4(CC)C=CCN5CC[C@]31[C@@H]54)C2	–	0.863%
CCc1oc2ccccc2c1C(=O)c1cc(Br)c(O)c(Br)c1	–	6.24%
Cc1cc(O)c(Cl)c(C)c1Cl	–	159%

SMILES	Potency	activation
CC[C@@]1(O)C(=O)OCc2c1cc1n(c2=O)Cc2cc3c(CN(C)C)c(O)ccc3nc2-1	–	-7.27%
CNC(=O)c1ccccc1	–	0.155%
O=C(c1ccc(F)cc1)C1CCN(CCn2c(=O)[nH]c3ccccc3c2=O)CC1	–	2.62%
ON=C1CCCC1	–	1.22% [at 79.2 µM]
CC[C@H](c1ccc(O)cc1)[C@@H](CC)c1ccc(O)cc1	–	-7.14% [at 29.2 µM]
O=C1c2c(O)ccc(Nc3ccc(CCO)cc3)c2C(=O)c2c([N+](=O)[O-])ccc(O)c21	–	-8.06%
Cc1cc2c(cc1C(F)(F)F)N(C(=O)Nc1ccc(Oc3cccnc3C)nc1)CC2	–	6.09%
CCCCCCCCS(=O)C(C)Cc1ccc2c(c1)OCO2 (stereo not given)	–	10.3% [at 79.2 µM]
Fc1ccc(C(c2ccc(F)cc2)N2CCN(C/C=C/c3ccccc3)CC2)cc1	–	6.76%
CCOC(=O)O[C@]1(C(=O)OCCl)CC[C@H]2[C@@H]3CCC4=CC(=O)C=C[C@]4(C)[C@H]3[C@@H](O)C[C@@]21C	75.6 nM (active)	–
O=C(O)c1cc(O)c2c(c1)C(=O)c1cccc(O)c1C2=O	–	-4.5% [at 79.2 µM]
Fc1ccc([C@@H]2CCNC[C@H]2COc2ccc3c(c2)OCO3)cc1	–	11.9%
CC(C)(C)c1ccc(C(=O)O)cc1	–	-2.9%
COc1cccc(N)c1	–	-8.42% [at 79.2 µM]
Cc1[nH]cnc1C[C@H]1CCc2c(C)c3ccccc3n2C1=O	inactive	–
COc1cccc2c1C(=O)c1c(O)c3c(c(O)c1C2=O)C[C@@](O)(C(=O)CO)C[C@@H]3O[C@H]1C[C@H](N)[C@H](O[C@@H]2CCCCO2)[C@H](C)O1	3010 nM (active)	–
Nc1ccc2cc(S(=O)(=O)O)cc(O)c2c1N=Nc1ccccc1C(F)(F)F	–	5.55%
Clc1ccc2n[nH]nc2c1	–	0.121%
Cc1cc(CCN2CCN(c3nsc4ccccc34)CC2)cc2c1NC(=O)CC2(C)C	–	24.1%
Cc1cccc(CN2CCN(C(c3ccccc3)c3ccc(Cl)cc3)CC2)c1 (stereo not given)	–	1.11% [at 29.2 µM]
